Measured values taken from PubChem BioAssay (EPA / NIEHS).
Several values for one entry are separate records, joined by “and”; a condition that tells them apart may be missing. Equal entries are not always repeated. Results filed as inconclusive are left out. Activity calls are given as the source filed them. How the source made its calls, unless noted: active means hit-call score of the fitted dose curve at least 0.9, where 1 is the maximum; inconclusive means response in the unintended direction; inactive means score below 0.9.

Columns and labels:
[1] = CCTE_Mundy_HCI_hN2_NOG_NeuriteCount: CCTE's Neurite Outgrowth Assay in human hN2 cells for Neurite Count, Mundy Lab (AID 2284219)
How it was run: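 In this morphology assay, hNP1-derived neurons received test chemical 2 h post-plating and were fixed two days later in warm paraformaldehyde/sucrose containing Hoechst 33342. Neurites, labelled by rabbit anti-βIII-tubulin (1:800) and Alexa Fluor-488 (1:500), were counted automatically.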

[2] = CCTE_Mundy_HCI_hN2_NOG_NeuriteLength: CCTE's Neurite Outgrowth Assay in human hN2 cells for Neurite Length, Mundy Lab (AID 2284220)
How it was run: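 Using βIII-tubulin immunofluorescence and Hoechst nuclear counterstain, this component quantifies neurite length in hNP1-derived neurons.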

[3] = CCTE_Mundy_HCI_Cortical_Synap_Neur_Matur_NeuriteCount: CCTE's Synaptogenesis and Neurite Maturation Assay in rat cortical cells for Neurite Count, Mundy Lab (AID 2284222; active means hit-call score of the fitted dose curve at least 0.9, where 1 is the maximum; inactive means score below 0.9)
Procedure: CCTE_Mundy_HCI_Cortical_Synap&Neurite_Matur is a multiplexed, cell-based-readout assay that uses rat primary cortical cells with measurements taken at 288.33 hours after chemical dosing in a microplate: 96-well plate.CCTE_Mundy_HCI_Cortical_Synap_Neur_Matur_NeuriteCount is one of eight components of the CCTE_Mundy_HCI_Cortical_Synap&Neurite_Matur assay. It measures synaptogenesis and neurite maturation related to number of neurites using High Content Imaging of fluorescently labelled markers.[…] Using a type of morphology reporter, loss -of-signal activity can be used to understand developmental effects.
Cells are plated onto 96 well plates and allowed 2 hr for attachment to the substrate. At days in vitro (DIV) 5, Cytosine Arabinoside (AraC) is added to arrest glial cell growth. Chemicals are dosed and a media change is performed at DIV 7 of differentiation and is continued through DIV 12 when the experiment is terminated. Cells are fixed with […] and Hoechst Dye. Cells are stained using Millipore Mouse anti-MAP2MAB3418 (1:800) and Millipore Rabbit anti-Synaptophysinsc-1750 (1:250) primary antibodies and Alexa Fluor-488 goat anti-mouse and AlexaFluor-546 goat anti-rabbit secondary antibodies to label neuronal cell nuclei, synapses and neurites. A Cellomics ArrayScan VTi HCS Reader is used for automated image acquisition and analysis of neurite outgrowth.

Question: For `CC1=C(/C=C/C(C)=C/C=C/C(C)=C/C(=O)O)C(C)(C)CCC1`, which AC50 [1] is on record?
Answer: The AC50 was 12.1 µM (active).

Question: And the AC50 [2]?
Answer: Its AC50 is 0.417 µM (active).

Question: For `CN1CCC[C@H]1c1cccnc1`, which outcome [2] is on record?
Answer: Its outcome is “inactive”.

Question: Which AC50 [3] does the source give for `CC#C[C@]1(O)CC[C@H]2[C@@H]3CCC4=CC(=O)CCC4=C3[C@@H](c3ccc(N(C)C)cc3)C[C@@]21C` here?
Answer: The AC50 was 17.9 µM (active) and 23.1 µM (active).
